The text below walks through data of PubChem BioAssay AID2284132 (EPA ToxCast).

Structures are written as SMILES. Results filed as inconclusive are left out. Calls of active or inactive are those of the source. Rule for the calls: active = hit-call score of the fitted dose curve at least 0.9, where 1 is the maximum; inconclusive = response in the unintended direction; inactive = score below 0.9.

Chain of human SGK1 AGC Kinase, SGK1 (gene 6446) (O00141 whole entry, looked up): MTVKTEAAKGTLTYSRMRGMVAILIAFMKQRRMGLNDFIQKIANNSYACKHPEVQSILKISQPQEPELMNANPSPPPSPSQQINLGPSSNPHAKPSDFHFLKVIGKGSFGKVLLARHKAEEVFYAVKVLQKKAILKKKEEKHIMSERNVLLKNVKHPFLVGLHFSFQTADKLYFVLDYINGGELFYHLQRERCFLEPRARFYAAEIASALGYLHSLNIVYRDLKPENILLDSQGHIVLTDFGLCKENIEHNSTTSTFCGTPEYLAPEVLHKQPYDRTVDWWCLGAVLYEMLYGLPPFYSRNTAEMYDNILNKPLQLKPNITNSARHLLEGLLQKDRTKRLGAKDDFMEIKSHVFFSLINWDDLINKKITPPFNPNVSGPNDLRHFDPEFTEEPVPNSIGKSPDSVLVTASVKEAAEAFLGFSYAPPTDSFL

The target in the test is human SGK1 AGC Kinase, SGK1 (gene 6446) (UniProt O00141). Briefly: ERF_FR_ENZ_hSGK1: Eurofins (ERF) Enzymatic Radiometric [Km ATP] KinaseProfiler LeadHunter Assay for human SGK1 AGC Kinase. As for the experimental part:
ERF_FR_ENZ_hSGK1 is a biochemical, single-readout assay that uses extracted gene-proteins in a cell-free assay. Measurements were taken 0.5 hour after chemical dosing in a 96-well plate. See SGK1 Human AGC Kinase Enzymatic LANCE Assay [Km ATP], Cerep.ERF_FR_ENZ_hSGK1 is an assay component calculated from the ERF_FR_ENZ_hSGK1 assay. It is designed to measure enzyme activity using a type of enzyme reporter as detected by fluorescence intensity with LANCE technology.Data from the assay component ERF_FR_ENZ_hSGK1 was analyzed at the assay endpoint, ERF_FR_ENZ_hSGK1, in the positive analysis fitting direction relative to DMSO as the negative control and baseline of activity. Using a type of enzyme reporter, loss-of-signal activity can be used to understand changes in enzymatic activity as they relate to gene SGK1. To generalize the intended target to other relatable targets, this assay endpoint is annotated to the kinase intended target family, where the subfamily is serine/threonine kinase.
SGK (h) is incubated with 8 mM MOPS pH 7.0, 0.2 mM EDTA, 30 uM […], 10 mM MgAcetate and [g- 33P]-ATP (specific activity and concentration as required). The reaction is initiated by the addition of the Mg/ATP mix. After incubation for 40 minutes at room temperature, the reaction is stopped by the addition of phosphoric acid to a concentration of 0.5%. […]
`O=C(/C=C/c1ccc(O)cc1)CC(=O)/C=C/c1ccc(O)cc1`: the compound was classed as inactive.
